Molecular target: ARIH1
Assay: pooled miR-30 sensor sort-seq; sequence = guide strand
Settings: shRNA
Also: reference of the scale not given here.

Sequence | sensor-assay potency score (higher = more potent)
TTTAACAGTCGATTGCACTCTA | 0.745
TTAACCACTTACATTTAACAGG | -0.703
TTGTCTTGTACTTTCTGCTTTA | -0.218
TATCCTGCAGAGAATCTTGGGA | 0.446
TTAGGGTAGTTCAAGTAGCAGA | -0.412
TTTAATTGCATGAGCACTCTAG | -0.104
TACTTTCTGCTTTATATCCTGC | 0.014
TTAACAGTCGATTGCACTCTAC | -0.996

Molecular target: ARL3
Assay: as above
Settings: shRNA

Sequence | sensor-assay potency score (higher = more potent)
TCTGGTGCACTTTTCAACTTGC | 0.321
TTGTACACTTTTGATGTTGAAA | -1.03
TTGATGTTGAAACCCTGTGTAG | -0.924
TTTTCTGTCTGCACTGTCGATT | -0.243
TGATTGTACACTTTTGATGTTG | -0.736
TTAGTTTTTCTTCCTCCAGTAA | -0.387
TTCAGATGCAAGCTGCTTCAGA | -0.224
AATTCTTCCAGTATGGTCTGAT | 0.17
TTGACATTTTTGCAGACCCAGT | -1.64
ATACATTCAGTTTAAAACCTTG | -0.514
TAAGAATATCGGTATTTTCAAA | -1.26
TTCAGAAGAGTGGTCTTGCCAG | -0.492
TAATTCTTCCAGTATGGTCTGA | 0.485
AATCTTTTTCTGTCTGCACTGT | -0.19
TTCAGTTTAAAACCTTGTGATT | -1.5
TACATATATAAGAATATCGGTA | -0.522
TTACATATATAAGAATATCGGT | -0.321
TTTTCAAAATAATTCTTCCAGT | -0.927
TTGTGATTGTACACTTTTGATG | -1.36
AACCTTGTGATTGTACACTTTT | -0.441
TTTGATGTTGAAACCCTGTGTA | 0.537
TTTTTCTGTCTGCACTGTCGAT | -0.887
TTTTGATGTTGAAACCCTGTGT | 0.456

Molecular target: ARL4D
Assay: as above
Settings: shRNA

Sequence | sensor-assay potency score (higher = more potent)
TGATTCGGTGCAACTCCACCTT | 0.0703
AAGAGCGCCACAGTGGTCGCAG | -0.161
TCGGTGTTGAAGCCTTTGGTGG | -1.59
TTTGGTGGGGACACTCTGGACA | -0.71
AACACTAGACCGTCTGTCCGGC | -0.396
TTCGGTGCAACTCCACCTTGGC | 0.0163
TCCACCACAAACACTAGACCGT | -0.55
TTCCTCTTGAGGATCATCTCAT | 0.0255
TGGAAGGTGATGCCACGCGATC | -1.76
